Compound activity: PubChem BioAssay, National Center for Advancing Translational Sciences (NCATS)
Eya2 inh – qHTS Assay for Inhibitors of the Phosphatase Activity of Eya2; 0.006% of 330,000 active; recombinant Eya2, OMFP fluorescence dephosphorylation (OMFP is methylfluorescein phosphate); Potency, µM (highest dose often 76.9 µM), inactives show at the highest dose activity, negative = inhibition, hits mostly inhibitors; active means well fitted curve in the direction sought with a large enough effect; inconclusive means small, poorly fitted or top-dose-only effect, or another doubt; inactive means no such curve, though single readings can be large; an effect the other way counts as inactive or inconclusive; further: potency means the concentration at half of the fitted maximal effect; on the % scale 0 is the no-effect control and ±100 the full control effect
Target sequence (O00167 whole entry, looked up): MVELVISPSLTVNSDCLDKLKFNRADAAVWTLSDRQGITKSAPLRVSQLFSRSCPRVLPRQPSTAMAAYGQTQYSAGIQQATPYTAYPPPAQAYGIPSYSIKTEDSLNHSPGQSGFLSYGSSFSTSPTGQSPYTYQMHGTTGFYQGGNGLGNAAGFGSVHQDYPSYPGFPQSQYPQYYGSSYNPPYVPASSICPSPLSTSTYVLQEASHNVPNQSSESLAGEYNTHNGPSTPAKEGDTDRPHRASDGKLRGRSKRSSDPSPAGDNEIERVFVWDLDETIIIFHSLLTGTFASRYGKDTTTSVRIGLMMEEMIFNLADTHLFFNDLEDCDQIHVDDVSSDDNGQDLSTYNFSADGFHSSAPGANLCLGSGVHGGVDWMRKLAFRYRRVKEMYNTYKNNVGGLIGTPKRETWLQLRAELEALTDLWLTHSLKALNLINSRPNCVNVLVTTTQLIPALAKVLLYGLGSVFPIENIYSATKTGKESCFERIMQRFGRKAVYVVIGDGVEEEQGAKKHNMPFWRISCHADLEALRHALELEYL
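Eya2 (0.2 uM) preincubated 10 min at ambient with compound, then OMFP substrate added at 50 uM; 10 min reaction in 50 mM HEPES pH 7.5, 50 mM NaCl, 5 uM MgCl2, 0.05% BSA, 1 mM DTT. Fluorescence read at Ex 485/Em 525 nm.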
GRP78 ERSR act – qHTS for Inducers of the Endoplasmic Reticulum Stress Response (ERSR) in Human Glioma: qHTS; U87-MG GRP78 promoter luciferase reporter, 16 h; AID 602332, 2012; Potency, µM, for the others: at the top dose activation, usual class: activators; 0.02% of 420,000 active; active means well fitted curve in the direction sought with a large enough effect; inconclusive means small, poorly fitted or top-dose-only effect, or another doubt; inactive means no such curve, though single readings can be large; an effect the other way counts as inactive or inconclusive; further: potency means the concentration at half of the fitted maximal effect; series mostly up to about 76 µM; % of control where 0% means no effect; nearly all actives have a fitted effect of over 35% in size
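Stably transfected U87-MG human glioma cells carrying a GRP78-based luminescent sensor were seeded at 1000 cells/well, pin-dosed with compounds and incubated 16 h. Luciferase reagent was then added, and end-point luminescence was read after 10 min at room temperature.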
CtBP-E1A inh – qHTS Assay for Inhibitors of the CtBP/E1A Interaction; CtBP / adenovirus E1A interaction (AlphaScreen); AlphaScreen GST-E1A/His-CtBP binding, 1536-well; hits give low values; activity change, % (test concentration not listed); 0.49% of 340,000 active; further: on the % scale 0 is the no-effect control and ±100 the full control effect
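Protein mix (5X: 125 nM each GST-E1A, His-CtBP) was incubated with pinned compound 2 h at 37 deg C in dark, in 50 mM Tris pH 8.0 buffer with 300 mM NaCl. Glutathione donor and nickel acceptor beads followed; AlphaScreen signal read after 1 h.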
Six1-Eya2 blk – qHTS Assay for Inhibitors of the Six1/Eya2 Interaction; Homeobox protein SIX1 (Homo sapiens) + Protein phosphatase EYA2 (Homo sapiens), …; AlphaScreen GST-Six1/His-Eya2 binding, biochemical; hits give low values; activity change, % (no concentration beside the values); 0.56% of 360,000 active; AID 651725, 2012; further: on the % scale 0 is the no-effect control and ±100 the full control effect
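AlphaScreen with GST-Six1 and His-Eya2 (5X mix: 250 nM and 500 nM), glutathione donor and nickel acceptor beads; buffer 50 mM Tris pH 8.0, 300 mM NaCl, 1 mM TCEP; 1 h at 37 C in the dark.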
The depositor's hits bear a star. Sampled rows, rich in hits. Any-hit rate of the full collection: about 0.58%. Unless noted, no stated cut-off is given here; in the data, active means activity change below about -65%; inconclusive means mostly about -30% to -63%; inactive means weaker than that.

Screening CC(C)(C)n1ncc2c(=O)n(Cc3ccc(OC(F)(F)F)cc3)cnc21 returned GRP78 ERSR act -2%.
COc1ccc(/C=N/NC(=O)c2[nH]c3ccc(Cl)cc3c2-c2ccccc2)c(C(=O)O)c1OC was read as Eya2 inh 15%, GRP78 ERSR act -5%, CtBP-E1A inh inconclusive and Six1-Eya2 blk -72*.
For O=C(c1cscn1)N1CCOc2ccc(CN3CCC(Oc4cccnc4)CC3)cc2C1 the results were GRP78 ERSR act -5%.
Screening CCCC(=O)NC(c1cccs1)c1cc(Cl)c2cccnc2c1O (centres undefined) returned Eya2 inh -2%, GRP78 ERSR act -7%, CtBP-E1A inh -71* and Six1-Eya2 blk inconclusive.
`Cc1[nH]n(-c2ccccc2)c(=O)c1/C=N/NC(=O)c1cccc(F)c1` gave Eya2 inh -12%, GRP78 ERSR act -1% and Six1-Eya2 blk -92*.
CCCCNc1c([N+](=O)[O-])cc(C)cc1[N+](=O)[O-] was read as Eya2 inh -8%, GRP78 ERSR act -2%, CtBP-E1A inh -25 and Six1-Eya2 blk -67*.
For Nc1nc(-c2ccccn2)nc(N)c1Cc1ccccc1F the results were Eya2 inh 17%, GRP78 ERSR act -2%, CtBP-E1A inh -90* and Six1-Eya2 blk -74*.
Screening COc1ccc(O)c(/C=N/NC(=O)c2ccc(N3CCCC3=O)cc2)c1 returned Eya2 inh -3%, GRP78 ERSR act -2%, CtBP-E1A inh -71* and Six1-Eya2 blk inconclusive.
`CCN(CC)c1ccc(N=Nc2nn(C)c(C)c2[N+](=O)[O-])cc1` gave Eya2 inh -9%, GRP78 ERSR act -1%, CtBP-E1A inh inconclusive and Six1-Eya2 blk -67*.
For COc1cc(/C=C(\C#N)C(=O)NC2CCCCC2)ccc1OCc1ccc(C(=O)O)cc1 the results were Eya2 inh 4%, GRP78 ERSR act 3%, CtBP-E1A inh -93* and Six1-Eya2 blk inconclusive.
`Cc1csc(C(C)N(C)C(=O)c2cnn(-c3nccc(-c4cc(C)sc4C)n3)c2C)n1` (centres undefined) gave GRP78 ERSR act 0%.
`COc1ccc(-c2ccc(C(=O)N(C)Cc3csc(C)n3)c(N3CCC(N4CCc5ccccc5C4)CC3)n2)cc1` gave GRP78 ERSR act -4%.
Screening CN(C)C(=O)[C@@H]1C[C@@H](Sc2nc3ccccc3[nH]2)CN1Cc1ccnc2ccccc12 returned GRP78 ERSR act -4%.
CCOC(=O)c1c(C)[nH]c(C(=O)N/N=C/c2cc([N+](=O)[O-])ccc2O)c1C was read as Eya2 inh -8%, GRP78 ERSR act 0%, CtBP-E1A inh inconclusive and Six1-Eya2 blk inconclusive.
For O=C(NC(=S)NNC(=O)c1cnccn1)c1ccc(Cl)cc1 the results were Eya2 inh 14%, GRP78 ERSR act 3%, CtBP-E1A inh -95* and Six1-Eya2 blk -92*.
Screening CCCCC(=O)NC(c1ccc(N(CC)CC)cc1)c1ccc2cccnc2c1O (centres undefined) returned Eya2 inh 2%, GRP78 ERSR act -4%, CtBP-E1A inh -78* and Six1-Eya2 blk inconclusive.
Screening CN(C)c1ccc(C=C2C=Cc3ccccc32)cc1 returned GRP78 ERSR act -3%, CtBP-E1A inh -4 and Six1-Eya2 blk -71*.
Screening Cc1cnc(C)c(Nc2nc(C(N)Cc3ccc(F)cc3)cs2)n1 (centres undefined) returned GRP78 ERSR act -6%, CtBP-E1A inh inconclusive and Six1-Eya2 blk inconclusive.
Screening O=C(NC(=S)NNC(=O)c1ccccc1O)c1cccc([N+](=O)[O-])c1 returned Eya2 inh 2%, GRP78 ERSR act 1%, CtBP-E1A inh -90* and Six1-Eya2 blk -77*.
`COC(=O)N/N=C/c1cc(N=Nc2ccccc2)ccc1O` gave Eya2 inh 12%, GRP78 ERSR act 7%, CtBP-E1A inh -10 and Six1-Eya2 blk -10.
Cc1cc(N(C)C)ccc1N=Nc1ccc2ncccc2c1 was read as Eya2 inh -4%, GRP78 ERSR act -1% and Six1-Eya2 blk -83*.
Screening CCCCN(CCC(=O)O)c1ccc(/C=C/c2ccnc3ccccc23)cc1 returned GRP78 ERSR act -11%.
For COCCCNc1nc2ccccc2[nH]c1=O the results were Eya2 inh 6%, GRP78 ERSR act -3%, CtBP-E1A inh 11 and Six1-Eya2 blk 0.
For Cc1cc(C(=O)NCc2nc(-c3cccc(NC(=O)c4ccccc4)c3)oc2C)nc(C)n1 the results were GRP78 ERSR act -2%.
`Brc1ccc(-c2nn3c(-c4ccccn4)nnc3s2)o1` gave Eya2 inh 11%, GRP78 ERSR act 2%, CtBP-E1A inh -78* and Six1-Eya2 blk -77*.
`COc1ccc(OC)c2[nH]c(C(=O)N/N=C/c3ccccc3O)cc12` gave Eya2 inh -10%, GRP78 ERSR act -7% and Six1-Eya2 blk -74*.
For CC1C(=O)NN=C1C(=O)N/N=C\c1ccc(O)cc1O (centres undefined) the results were Eya2 inh -3%, GRP78 ERSR act 0%, CtBP-E1A inh -11 and Six1-Eya2 blk -92*.
Screening FC(F)(F)c1cnc(C(c2ccccn2)c2ncn[nH]2)c(Cl)c1 (centres undefined) returned Eya2 inh -2%, GRP78 ERSR act -4%, CtBP-E1A inh inconclusive and Six1-Eya2 blk -89*.
Cc1nnc2sc(SCC(=O)Nc3cccc(Cl)c3)nn2c1=O was read as Eya2 inh -10%, GRP78 ERSR act -1%, CtBP-E1A inh -93* and Six1-Eya2 blk inconclusive.
C[C@@H](O[C@H]1OCCN(Cc2n[nH]c(=O)[nH]2)[C@@H]1c1ccc(F)cc1)c1cc(C(F)(F)F)cc(C(F)(F)F)c1 was read as GRP78 ERSR act -7%.
CC(=O)c1ccc(F)c(-c2cc(C)cc3c2OC(CNC(=O)c2csc(C)n2)C3)c1 (centres undefined) was read as GRP78 ERSR act -3%.
For CC(=O)c1ccc(F)c(-c2cc(C)cc3c2OC(CNC(=O)C(C)n2nc(C)cc2C)C3)c1 (centres undefined) the results were GRP78 ERSR act -1%.
For Cc1ccc(C(C#N)c2ccc3c(C(F)(F)F)cc(C(F)(F)F)nc3n2)cc1 (centres undefined) the results were Eya2 inh -9%, GRP78 ERSR act -4%, CtBP-E1A inh inconclusive and Six1-Eya2 blk inconclusive.
For Cc1ncc2c(c1CNS(=O)(=O)N(C)C)CCN(C(=O)c1ccc(-c3ccc(F)cc3)cc1)C2 the results were GRP78 ERSR act -4%.
Screening CCCCC(=O)N/N=C/c1ccc(Sc2cccc3cccnc23)o1 returned Eya2 inh inconclusive, GRP78 ERSR act -2%, CtBP-E1A inh -88* and Six1-Eya2 blk -80*.
For O=C(NC(=S)Nc1ccccn1)c1cccc([N+](=O)[O-])c1 the results were Eya2 inh 22%, GRP78 ERSR act 6%, CtBP-E1A inh -74* and Six1-Eya2 blk inconclusive.
